Experimental data as given in the supplement of paper PMC10849652.
Of roughly 7,900 targets only a part is listed; those with a hit were picked by preference. About 0.6% of all pairs of compound and target were hits.

What was measured:
Assay in all cases: log2 fold change, soluble protein after heating vs DMSO (PISA); higher = thermal stabilisation; K562 cells, 10 uM, 30 min; active = over 0.2 and 3.5 SD of the protein, either way, in both replicates (recomputed)
saracatinib = compound: CN1CCN(CCOc2cc(OC3CCOCC3)c3c(Nc4c(Cl)ccc5c4OCO5)ncnc3c2)CC1 [saracatinib]
How it was run: (§1)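 K562 cells at 2×10^6 cells/mL were exposed to 10 μM compound for 30 min, then aliquots were heated for 3 min across 48°C-58°C, pooled, and extracted in PBS containing 0.5% NP-40 at 4°C. The supernatant after 21,000xg for 90 min was taken as soluble protein and measured by TMTpro 16plex LC-MS/MS with channel sums equalised. Thermal stability is reported relative to control samples, with values from duplicates. Fold changes are given on a log2 scale.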

sotrastaurin = compound: CN1CCN(c2nc(C3=C(c4c[nH]c5ccccc45)C(=O)NC3=O)c3ccccc3n2)CC1 [sotrastaurin]
How it was run: as §1

alvocidib = compound: CN1CC[C@H](c2c(O)cc(O)c3c(=O)cc(-c4ccccc4Cl)oc23)[C@H](O)C1 [alvocidib]
How it was run: as §1

Tubastatin A = compound: CN1CCc2c(c3ccccc3n2Cc2ccc(C(=O)NO)cc2)C1 [Tubastatin A]
How it was run: as §1

[1] = compound: CNC(=O)C1=CC=CC=C1NC2=NC(=NC=C2Cl)NC3=C(C=C(C=C3)N4CCOCC4)OC
How it was run: as §1

defactinib = compound: CNC(=O)c1ccc(Nc2ncc(C(F)(F)F)c(NCc3nccnc3N(C)S(C)(=O)=O)n2)cc1 [defactinib]
How it was run: as §1

rucaparib = compound: CNCc1ccc(-c2[nH]c3cc(F)cc4c3c2CCNC4=O)cc1 [rucaparib]
How it was run: as §1

[2] = compound: CNc1nc(-c2ccc3c(N)n[nH]c3c2)cc(N2C[C@@H](C(=O)NC3CCCCC3)CC[C@H]2C)n1
How it was run: as §1

encorafenib = compound: COC(=O)N[C@@H](C)CNc1nccc(-c2cn(C(C)C)nc2-c2cc(Cl)cc(NS(C)(=O)=O)c2F)n1 [encorafenib]
How it was run: as §1

[3] = compound: COC(=O)[C@H](CCSC)NC(=O)C1=C(C=C(C=C1)NC[C@H](CS)N)C2=CC=CC=C2
How it was run: as §1

Measured: log2 fold change

IFRD1 (UniProt O00458)
active: rucaparib -0.46
inactive: saracatinib 0.026 | sotrastaurin 0.242 | alvocidib 0.064 | Tubastatin A 0.089 | [1] 0.042 | defactinib -0.003 | [2] -0.042 | encorafenib 0.038 | [3] 0.006

GSK3A (UniProt P49840)
UniProt P49840, sequence (P49840 whole entry, looked up): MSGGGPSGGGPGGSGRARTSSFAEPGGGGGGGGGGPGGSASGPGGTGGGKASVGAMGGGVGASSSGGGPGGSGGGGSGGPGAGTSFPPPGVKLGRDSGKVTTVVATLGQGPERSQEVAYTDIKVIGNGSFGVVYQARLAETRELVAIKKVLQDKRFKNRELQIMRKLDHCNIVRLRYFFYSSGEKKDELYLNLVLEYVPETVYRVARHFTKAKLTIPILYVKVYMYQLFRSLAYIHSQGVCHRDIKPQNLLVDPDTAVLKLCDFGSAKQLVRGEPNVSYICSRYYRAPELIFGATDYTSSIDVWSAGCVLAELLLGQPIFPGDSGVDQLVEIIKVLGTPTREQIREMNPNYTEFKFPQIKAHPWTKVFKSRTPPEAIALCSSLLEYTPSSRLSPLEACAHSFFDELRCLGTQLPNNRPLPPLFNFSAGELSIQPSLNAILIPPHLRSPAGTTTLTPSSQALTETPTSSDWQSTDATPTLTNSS
active: sotrastaurin 0.337
inactive: saracatinib -0.007 | alvocidib 0.257 | Tubastatin A -0.007 | [1] -0.009 | defactinib 0.18 | rucaparib 0.22 | [2] -0.041 | encorafenib 0.005 | [3] -0.051

FNTA (UniProt P49354)
inactive: saracatinib 0.084 | sotrastaurin 0.141 | alvocidib -0.006 | Tubastatin A -0.068 | [1] -0.028 | defactinib 0.019 | rucaparib -0.243 | [2] -0.016 | encorafenib -0.239
active: [3] 0.561

GUK1 isoform 2 (UniProt Q16774)
UniProt Q16774, sequence (Q16774 whole entry, looked up): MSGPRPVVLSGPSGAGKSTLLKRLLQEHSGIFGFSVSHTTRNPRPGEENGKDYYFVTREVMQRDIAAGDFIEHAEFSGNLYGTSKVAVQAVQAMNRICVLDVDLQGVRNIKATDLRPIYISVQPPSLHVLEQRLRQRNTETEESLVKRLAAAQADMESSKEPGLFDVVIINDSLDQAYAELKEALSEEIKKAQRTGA
inactive: saracatinib 0.001 | sotrastaurin -0.223 | alvocidib -0.092 | Tubastatin A 0.064 | [1] 0.027 | defactinib -0.162 | rucaparib 0.175 | [2] 0.026 | encorafenib -0.079 | [3] 0

GDE1 (UniProt Q9NZC3)
inactive: saracatinib 0.029 | sotrastaurin 0.051 | alvocidib -0.059 | [1] -0.003 | defactinib -0.017 | rucaparib 0.009 | [2] 0.01 | encorafenib -0.017 | [3] 0.024
active: Tubastatin A -0.316

HNRNPH1 (UniProt P31943)
UniProt P31943, sequence (P31943 whole entry, looked up): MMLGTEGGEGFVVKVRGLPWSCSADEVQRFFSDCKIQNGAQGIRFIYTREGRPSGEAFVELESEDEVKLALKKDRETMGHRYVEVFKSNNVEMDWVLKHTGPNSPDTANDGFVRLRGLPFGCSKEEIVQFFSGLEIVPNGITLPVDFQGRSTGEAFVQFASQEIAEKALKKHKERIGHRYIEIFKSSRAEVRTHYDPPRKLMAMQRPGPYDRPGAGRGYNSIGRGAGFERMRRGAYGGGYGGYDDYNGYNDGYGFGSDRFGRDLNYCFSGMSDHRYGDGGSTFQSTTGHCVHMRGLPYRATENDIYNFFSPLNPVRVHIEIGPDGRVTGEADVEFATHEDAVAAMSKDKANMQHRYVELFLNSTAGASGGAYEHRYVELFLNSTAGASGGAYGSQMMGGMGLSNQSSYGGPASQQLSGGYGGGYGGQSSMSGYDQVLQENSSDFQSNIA
inactive: saracatinib -0.018 | sotrastaurin -0.157 | alvocidib -0.163 | Tubastatin A 0.076 | [1] -0.065 | defactinib -0.278 | rucaparib 0.08 | [2] 0.058 | encorafenib 0.114 | [3] -0.047

GAB2 (UniProt Q9UQC2)
inactive: saracatinib -0.164 | sotrastaurin 0.029 | alvocidib -0.053 | Tubastatin A -0.024 | [1] -0.575 | defactinib -0.194 | rucaparib 0.162 | [2] -0.137 | encorafenib -0.023 | [3] 0.116

GTF2E1 (UniProt P29083)
UniProt P29083, sequence (P29083 whole entry, looked up): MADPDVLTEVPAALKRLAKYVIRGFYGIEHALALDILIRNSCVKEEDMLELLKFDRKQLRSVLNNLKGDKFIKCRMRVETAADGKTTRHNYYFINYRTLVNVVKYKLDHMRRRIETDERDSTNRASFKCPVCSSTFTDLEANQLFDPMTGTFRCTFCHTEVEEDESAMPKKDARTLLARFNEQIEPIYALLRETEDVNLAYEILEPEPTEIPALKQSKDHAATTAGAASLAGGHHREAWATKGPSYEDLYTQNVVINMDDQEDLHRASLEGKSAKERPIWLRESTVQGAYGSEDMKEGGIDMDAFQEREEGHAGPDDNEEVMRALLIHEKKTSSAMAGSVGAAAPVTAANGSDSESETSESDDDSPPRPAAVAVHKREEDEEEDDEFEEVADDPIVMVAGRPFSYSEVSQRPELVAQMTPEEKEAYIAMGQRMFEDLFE
inactive: saracatinib -0.026 | sotrastaurin -0.11 | alvocidib -0.148 | Tubastatin A 0.064 | [1] 0 | defactinib -0.272 | rucaparib -0.126 | [2] -0.047 | encorafenib 0.199 | [3] -0.099

IFT74 (UniProt Q96LB3)
UniProt Q96LB3, sequence (Q96LB3 whole entry, looked up): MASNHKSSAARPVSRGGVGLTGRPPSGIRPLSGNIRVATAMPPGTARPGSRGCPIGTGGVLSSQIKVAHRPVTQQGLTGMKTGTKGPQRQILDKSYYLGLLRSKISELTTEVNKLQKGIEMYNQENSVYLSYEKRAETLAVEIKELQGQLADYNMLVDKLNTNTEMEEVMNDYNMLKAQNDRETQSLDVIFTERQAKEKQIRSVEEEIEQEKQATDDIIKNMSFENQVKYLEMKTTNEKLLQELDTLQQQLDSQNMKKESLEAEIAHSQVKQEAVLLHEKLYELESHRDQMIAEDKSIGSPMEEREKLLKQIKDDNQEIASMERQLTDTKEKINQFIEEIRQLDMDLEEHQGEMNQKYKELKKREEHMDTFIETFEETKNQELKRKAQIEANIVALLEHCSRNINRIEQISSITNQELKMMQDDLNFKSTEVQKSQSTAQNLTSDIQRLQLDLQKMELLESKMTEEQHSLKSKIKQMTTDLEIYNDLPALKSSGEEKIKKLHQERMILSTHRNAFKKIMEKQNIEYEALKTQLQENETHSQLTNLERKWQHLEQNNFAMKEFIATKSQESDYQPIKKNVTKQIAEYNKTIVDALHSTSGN
inactive: saracatinib -0.079 | sotrastaurin -0.001 | alvocidib 0.048 | Tubastatin A 0.259 | [1] -0.223 | defactinib 0.028 | rucaparib 0.06 | [2] 0.003 | encorafenib -0.055 | [3] 0.075

HNRNPUL2 (UniProt Q1KMD3)
inactive: saracatinib -0.023 | sotrastaurin 0.039 | alvocidib 0.166 | Tubastatin A 0.065 | [1] -0.06 | rucaparib 0.125 | [2] -0.017 | encorafenib 0.007 | [3] 0.006
active: defactinib 0.259

HAT1 (UniProt O14929)
inactive: saracatinib 0.047 | sotrastaurin -0.058 | alvocidib -0.209 | Tubastatin A 0.036 | [1] 0.05 | defactinib -0.139 | rucaparib -0.066 | [2] -0.061 | encorafenib 0.064 | [3] -0.017

HEATR5B (UniProt Q9P2D3)
inactive: saracatinib 0.043 | sotrastaurin 0.008 | alvocidib -0.023 | Tubastatin A 0.016 | [1] 0.022 | defactinib -0.099 | rucaparib 0.028 | [2] 0.015 | encorafenib 0.041 | [3] -0.006

HBA1 (UniProt P69905)
inactive: saracatinib -0.017 | sotrastaurin 0.036 | alvocidib -0.02 | Tubastatin A 0.035 | [1] -0.01 | defactinib -0.014 | rucaparib -0.036 | [2] 0.011 | encorafenib -0.043 | [3] -0.034

HMOX2 (UniProt P30519)
UniProt P30519, sequence (P30519 whole entry, looked up): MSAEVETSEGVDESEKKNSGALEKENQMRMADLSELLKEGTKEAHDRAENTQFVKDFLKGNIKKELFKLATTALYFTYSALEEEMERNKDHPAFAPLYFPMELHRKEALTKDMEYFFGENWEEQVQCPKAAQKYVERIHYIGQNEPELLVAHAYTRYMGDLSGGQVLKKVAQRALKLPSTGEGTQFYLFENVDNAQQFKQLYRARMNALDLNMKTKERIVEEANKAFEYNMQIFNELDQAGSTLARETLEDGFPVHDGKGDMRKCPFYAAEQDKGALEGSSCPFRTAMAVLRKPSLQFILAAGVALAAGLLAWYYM
inactive: saracatinib -0.071 | sotrastaurin -0.04 | alvocidib -0.06 | Tubastatin A 0.004 | [1] 0.03 | defactinib -0.049 | rucaparib 0.036 | [2] 0.15 | encorafenib 0.081 | [3] -0.038

HEXA (UniProt P06865)
inactive: saracatinib 0.031 | sotrastaurin 0.098 | alvocidib 0.005 | Tubastatin A -0.145 | [1] -0.012 | defactinib -0.008 | rucaparib -0.07 | [2] -0.018 | encorafenib 0.003 | [3] 0.016

HRAS (UniProt P01112)
UniProt P01112, sequence (P01112 whole entry, looked up): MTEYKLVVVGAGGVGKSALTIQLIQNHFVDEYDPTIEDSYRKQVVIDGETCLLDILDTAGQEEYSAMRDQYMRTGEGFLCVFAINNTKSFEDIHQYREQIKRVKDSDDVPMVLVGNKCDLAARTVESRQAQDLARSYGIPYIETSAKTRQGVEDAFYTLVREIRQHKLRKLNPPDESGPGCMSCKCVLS
inactive: saracatinib 0.002 | sotrastaurin 0.091 | alvocidib -0.075 | Tubastatin A 0.014 | [1] -0.015 | defactinib -0.012 | rucaparib 0.072 | [2] 0.077 | encorafenib -0.042 | [3] 0.062

GTF3A (UniProt Q92664)
UniProt Q92664, sequence (Q92664 whole entry, looked up): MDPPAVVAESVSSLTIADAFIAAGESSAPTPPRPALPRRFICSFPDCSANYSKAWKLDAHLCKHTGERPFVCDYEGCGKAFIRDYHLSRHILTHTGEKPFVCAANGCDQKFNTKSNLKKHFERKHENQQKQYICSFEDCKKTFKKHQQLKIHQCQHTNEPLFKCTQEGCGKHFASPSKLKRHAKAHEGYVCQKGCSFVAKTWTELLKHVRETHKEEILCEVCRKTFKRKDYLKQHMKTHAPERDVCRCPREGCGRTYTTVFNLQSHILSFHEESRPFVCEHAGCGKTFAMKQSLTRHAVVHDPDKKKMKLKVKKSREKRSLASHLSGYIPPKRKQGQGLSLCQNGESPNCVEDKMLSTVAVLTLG
inactive: saracatinib 0.019 | sotrastaurin -0.008 | alvocidib -0.113 | Tubastatin A -0.072 | [1] -0.03 | defactinib -0.18 | rucaparib 0.206 | [2] -0.005 | encorafenib -0.138 | [3] 0

HHEX (UniProt Q03014)
UniProt Q03014, sequence (Q03014 whole entry, looked up): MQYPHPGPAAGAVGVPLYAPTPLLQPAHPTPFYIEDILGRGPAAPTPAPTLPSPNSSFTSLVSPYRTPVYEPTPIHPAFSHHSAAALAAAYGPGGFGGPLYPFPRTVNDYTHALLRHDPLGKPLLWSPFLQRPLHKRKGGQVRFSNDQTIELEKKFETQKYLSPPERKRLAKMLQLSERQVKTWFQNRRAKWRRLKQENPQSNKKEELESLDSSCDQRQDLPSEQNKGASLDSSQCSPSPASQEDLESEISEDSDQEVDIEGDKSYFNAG
inactive: saracatinib 0.095 | sotrastaurin -0.068 | alvocidib -0.146 | Tubastatin A 0.126 | [1] 0.035 | defactinib -0.173 | rucaparib 0.04 | [2] -0.011 | encorafenib -0.061 | [3] 0.651

FANCI (UniProt Q9NVI1)
inactive: saracatinib -0.022 | sotrastaurin -0.099 | alvocidib -0.13 | Tubastatin A -0.103 | [1] -0.111 | defactinib -0.179 | rucaparib 0.041 | [2] -0.002 | encorafenib 0.003 | [3] -0.02

FERMT3 (UniProt Q86UX7)
UniProt Q86UX7, sequence (Q86UX7 whole entry, looked up): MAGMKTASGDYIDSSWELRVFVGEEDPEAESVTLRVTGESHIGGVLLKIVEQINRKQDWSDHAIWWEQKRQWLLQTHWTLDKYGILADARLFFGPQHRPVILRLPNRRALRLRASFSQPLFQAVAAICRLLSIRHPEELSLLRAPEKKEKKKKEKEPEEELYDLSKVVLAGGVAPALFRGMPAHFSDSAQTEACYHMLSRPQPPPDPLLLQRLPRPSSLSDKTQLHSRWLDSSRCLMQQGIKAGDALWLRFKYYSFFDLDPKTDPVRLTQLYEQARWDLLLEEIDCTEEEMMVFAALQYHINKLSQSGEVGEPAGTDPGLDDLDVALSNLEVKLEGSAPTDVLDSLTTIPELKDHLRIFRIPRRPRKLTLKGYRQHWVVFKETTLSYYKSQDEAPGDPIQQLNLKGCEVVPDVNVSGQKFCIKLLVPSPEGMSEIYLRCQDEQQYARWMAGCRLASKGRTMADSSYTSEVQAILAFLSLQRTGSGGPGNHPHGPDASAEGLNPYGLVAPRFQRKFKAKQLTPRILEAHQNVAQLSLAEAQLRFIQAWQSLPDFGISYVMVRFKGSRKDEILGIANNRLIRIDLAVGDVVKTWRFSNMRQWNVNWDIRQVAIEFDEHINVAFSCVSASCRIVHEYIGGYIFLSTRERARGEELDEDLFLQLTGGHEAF
inactive: saracatinib 0.019 | sotrastaurin -0.016 | alvocidib -0.055 | Tubastatin A -0.003 | [1] 0.008 | defactinib -0.069 | rucaparib -0.003 | [2] 0.036 | encorafenib 0.063 | [3] -0.03

HDAC2 (UniProt Q92769)
active: Tubastatin A 0.907
inactive: saracatinib -0.001 | sotrastaurin -0.02 | alvocidib -0.091 | [1] -0.113 | defactinib -0.035 | rucaparib -0.006 | [2] -0.015 | encorafenib -0.046 | [3] -0.006

FUBP3 (UniProt Q96I24)
inactive: saracatinib 0.012 | sotrastaurin 0.05 | alvocidib 0.129 | Tubastatin A -0.092 | [1] -0.039 | defactinib 0.184 | rucaparib 0.167 | [2] -0.049 | encorafenib -0.003 | [3] -0.032

HNRNPF (UniProt P52597)
inactive: saracatinib -0.042 | sotrastaurin -0.121 | alvocidib -0.088 | Tubastatin A 0.086 | [1] 0.004 | defactinib -0.253 | rucaparib 0.098 | [2] 0.004 | encorafenib 0.119 | [3] -0.06

GNL1 (UniProt P36915)
UniProt P36915, sequence (P36915 whole entry, looked up): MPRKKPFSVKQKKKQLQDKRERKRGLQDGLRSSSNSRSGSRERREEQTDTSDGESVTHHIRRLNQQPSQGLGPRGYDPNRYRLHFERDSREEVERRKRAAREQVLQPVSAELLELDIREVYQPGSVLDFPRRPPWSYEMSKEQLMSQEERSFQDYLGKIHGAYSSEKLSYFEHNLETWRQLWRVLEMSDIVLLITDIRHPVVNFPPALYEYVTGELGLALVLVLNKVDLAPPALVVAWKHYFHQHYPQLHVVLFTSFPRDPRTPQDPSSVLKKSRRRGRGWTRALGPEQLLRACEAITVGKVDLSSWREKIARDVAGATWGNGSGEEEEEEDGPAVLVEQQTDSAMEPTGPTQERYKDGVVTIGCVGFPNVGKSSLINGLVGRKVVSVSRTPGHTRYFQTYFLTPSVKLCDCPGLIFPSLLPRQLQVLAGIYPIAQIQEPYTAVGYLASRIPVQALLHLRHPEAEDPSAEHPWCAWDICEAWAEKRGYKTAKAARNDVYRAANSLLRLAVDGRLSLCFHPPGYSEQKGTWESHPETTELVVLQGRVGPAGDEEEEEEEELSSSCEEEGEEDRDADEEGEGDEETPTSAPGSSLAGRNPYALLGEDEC
inactive: saracatinib 0.013 | sotrastaurin 0.013 | alvocidib -0.038 | Tubastatin A 0.018 | [1] 0.009 | defactinib 0.023 | rucaparib -0.039 | [2] 0.016 | encorafenib 0.021 | [3] -0.011

GEMIN5 (UniProt Q8TEQ6)
active: defactinib -0.216
inactive: saracatinib -0.014 | sotrastaurin -0.035 | alvocidib -0.192 | Tubastatin A -0.053 | [1] -0.02 | rucaparib 0.026 | [2] 0.025 | encorafenib 0.061 | [3] -0.019

GDI1 (UniProt P31150)
inactive: saracatinib 0.017 | sotrastaurin 0.012 | alvocidib -0.067 | Tubastatin A -0.025 | [1] 0.012 | defactinib -0.046 | rucaparib -0.042 | [2] -0.015 | encorafenib 0.006 | [3] 0.009

HDAC1 (UniProt Q13547)
active: Tubastatin A 1.52
inactive: saracatinib -0.004 | sotrastaurin -0.026 | alvocidib -0.137 | [1] -0.163 | defactinib -0.15 | rucaparib 0.023 | [2] 0.04 | encorafenib -0.046 | [3] -0.062

GTF3C5 isoform 3 (UniProt Q9Y5Q8)
inactive: saracatinib 0.024 | sotrastaurin -0.148 | alvocidib 0.036 | Tubastatin A 0.068 | [1] -0.02 | defactinib -0.069 | rucaparib -0.173 | [2] 0.056 | encorafenib 0.085 | [3] -0.021

GTPBP6 (UniProt O43824)
inactive: saracatinib 0.049 | sotrastaurin -0.011 | alvocidib 0.015 | Tubastatin A -0.03 | [1] -0.149 | defactinib -0.013 | rucaparib 0.053 | [2] 0.007 | encorafenib -0.086 | [3] 0.057

FBXO6 (UniProt Q9NRD1)
UniProt Q9NRD1, sequence (Q9NRD1 whole entry, looked up): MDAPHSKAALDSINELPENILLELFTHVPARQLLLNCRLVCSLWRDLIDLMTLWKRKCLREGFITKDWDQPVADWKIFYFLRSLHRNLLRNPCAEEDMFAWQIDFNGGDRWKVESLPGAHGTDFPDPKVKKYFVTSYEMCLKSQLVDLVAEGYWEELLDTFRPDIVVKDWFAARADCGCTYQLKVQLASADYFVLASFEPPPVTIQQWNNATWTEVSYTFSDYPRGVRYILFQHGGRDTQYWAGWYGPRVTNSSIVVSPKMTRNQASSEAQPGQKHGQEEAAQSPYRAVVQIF
inactive: saracatinib 0.042 | sotrastaurin -0.085 | alvocidib -0.092 | Tubastatin A -0.016 | [1] 0.031 | defactinib -0.038 | rucaparib -0.064 | [2] 0.011 | encorafenib 0.033 | [3] -0.099

GNPAT (UniProt O15228)
inactive: saracatinib 0.01 | sotrastaurin 0.077 | alvocidib -0.073 | Tubastatin A -0.047 | [1] 0.045 | defactinib -0.035 | rucaparib -0.06 | [2] -0.041 | encorafenib 0.001 | [3] -0.027
